# D1 potentiator – human D1 dopamine receptor positive modulation; P21728; HEK293 TREx D1 cells, calcium flux, dopamine EC20 potentiation; potentiation, % at 10 µM; 360,000 compounds, 0.036% hits; in the data active = potentiation above about 30%; also: 0% is about no effect
# Target sequence (P21728 whole entry, looked up): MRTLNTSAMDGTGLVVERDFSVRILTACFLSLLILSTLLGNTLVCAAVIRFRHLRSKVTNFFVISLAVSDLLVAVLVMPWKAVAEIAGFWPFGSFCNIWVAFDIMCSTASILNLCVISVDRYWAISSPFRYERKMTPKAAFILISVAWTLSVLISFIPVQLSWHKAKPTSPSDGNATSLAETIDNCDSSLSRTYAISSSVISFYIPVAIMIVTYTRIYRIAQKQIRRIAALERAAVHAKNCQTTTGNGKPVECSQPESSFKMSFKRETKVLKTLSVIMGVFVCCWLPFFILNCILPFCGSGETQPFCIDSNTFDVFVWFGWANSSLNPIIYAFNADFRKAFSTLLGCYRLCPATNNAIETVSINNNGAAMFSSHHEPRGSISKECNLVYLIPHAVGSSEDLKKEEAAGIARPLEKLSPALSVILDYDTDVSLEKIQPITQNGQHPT
# TRHR ag – activates the human TRH receptor. P34981. TRHR cells, calcium flux fluo-8, FDSS agonist mode. activation, % at 2 µM. 360,000 compounds, 0.18% hits. AID 493084; also: 0% is about no effect
#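 Agonist-mode FDSS calcium read (Ex 480/Em 530, 1 s cycles) in 1536-well TRHR cells with fluo-8 dye, after 10-cycle baseline and 23 nL compound addition; TRH at EC20 (10 nM final) added afterwards for the enhancer phase.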
# D1 antagonist – blocks dopamine activation of the human D1 receptor | P21728 | HEK293 TREx D1 cells, calcium flux, dopamine EC80; stronger effect = lower value | activity change, negative = inhibition, % at 10 µM | 360,000 compounds, 3.2% hits; in the data active = activity change below about -30%; also: % is scaled to controls: 0 for no effect and ±100 for the full control effect
#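 Using tetracycline-induced force-coupled D1 Hek293 cells and a calcium dye, signals were followed for 180 s after compound, then for 180 s after EC80 dopamine, to detect inhibitors.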
# D1 agonist – activates the human D1 dopamine receptor; 360,000 compounds, 1% hits; HEK293 T-REx D1 cells, calcium flux, agonist mode; activation, % at 2 µM; also: 0% is about no effect
#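 Inducible HEK293 T-REx D1 cells, force-coupled to calcium signalling, were plated at 4000 cells/well with tetracycline and held overnight at 30 C. After no-wash calcium dye loading, compound-evoked calcium rise over 180 s flagged agonists.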
# TRHR PAM – allosteric enhancers of human TRH receptor; enhancement, % at 2 µM; AID 493056; P34981; 360,000 compounds, 0.66% hits; TRHR cells, fluo-8 calcium fluorescence, EC20 TRH enhancement; in the data active = enhancement above about 30%; also: 0% is about no effect
#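 Enhancer read-out: after compound pinning and an initial kinetic agonist-mode read, an EC20 of TRH (10 nM final) was injected and fluo-8 calcium signal (Ex 480/Em 530) followed at 1 s/cycle for 100 cycles in TRHR-expressing cells.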
# Active calls of the source: *; . = not tested or not shown; ! = not confirmed by another sample. An excerpt weighted towards active compounds, which were near 4.7% of everything screened. Rule as the data show it, unless noted: active = activation above about 30%; inactive = the rest.
SMILES,D1 potentiator,TRHR ag,D1 antagonist,D1 agonist,TRHR PAM
CCC(=O)NC(=S)Nc1ccc(NC(=O)c2cccc([N+](=O)[O-])c2C)cc1,-9.8,0.3,-39.8*,6.3,7.9
CC(C)NC(=O)c1onc(CSc2ccccc2)c1C(=O)O,1.1,1.3,1.3,-0.9,31.0*
CCC(OC(C)=O)c1cc2c(cc1[N+](=O)[O-])OCCO2 (stereo not given),-2.0,-1.7,16.7,-1.6,4.9
O=C(NCCCN1CCOCC1)c1ccc(Br)cc1,-3.6,0.1,29.3,2.2,-6.6
CCCCNC(=O)C1CC(c2cccc(F)c2)=NO1 (stereo not given),8.3,-0.3,-45.3*,4.9,4.4
Cc1ccccc1-c1nc(CN2CCC(C(=O)NCc3ccc(F)cc3)CC2)c(C)o1,-3.2,0.5,-8.6,41.0*,43.8*
Cc1ccc(C(c2c(O)cc(C)n(Cc3ccco3)c2=O)N2CCC(C)CC2)cc1 (stereo not given),-4.7,0.1,-1.7,1.6,-0.5
COc1ccc(C2CC(c3ccccc3)=NN2C(=O)COC(=O)c2cccnc2Cl)cc1 (stereo not given),-5.3,-0.9,-12.1,8.0,2.4
CC(C)C(NC(=O)c1ccccc1Br)c1ccccc1 (stereo not given),5.8,-0.6,12.1,1.2,-1.9
O=C(C1CCCCN1S(=O)(=O)c1ccccc1)N1CCCCC1 (stereo not given),0.3,-0.6,14.1,-0.7,9.1
COc1ccc(C(=O)N2CCN(CCc3ccccn3)CC2)cc1,5.7,-0.1,-45.9*!,49.9*!,19.1
N/C(COc1ccccc1)=N\NS(=O)(=O)c1ccccc1,-5.8,-0.1,4.6,3.3,31.0*
COc1ccc(S(=O)(=O)N2CCC(O)(c3ccc(Cl)cc3)CC2)cc1OC,-3.6,-0.2,-23.4,0.3,-1.2
CC(=O)Nc1ccc2c(COC(=O)[C@H](C)N3C(=O)C4CCCCC4C3=O)cc(=O)oc2c1 (stereo not given in full),0.1,0.9,-10.3,1.3,1.7
O=C1CCc2cc(S(=O)(=O)Nc3ccccc3F)ccc2N1,4.2,-0.4,-41.8*,1.7,-4.8
COc1ccc(-c2noc(CSc3nc4ccccc4c(=O)n3-c3ccc(C)cc3)n2)cc1,-0.7,0.4,6.2,6.2,33.4*
Cc1ccc(NC(=O)CCc2nnc3n(C)c(=O)c4sccc4n23)cc1C,0.9,-0.2,8.3,-0.5,4.4
COc1cc(/C=C(\C#N)c2nc3ccccc3o2)ccc1O,5.0,77.8*,-4.9,332.3*,6.2
Cc1ccc(Cl)cc1NC(=O)c1nnn(Cc2ccccc2)c1N,11.8,2.3,26.5,20.3,31.4*
Cc1ccc(-c2c(C(=O)N/N=C/c3ccco3)nnn2-c2nonc2N)cc1,6.9,-0.2,31.4,94.4*,8.9
O=C(c1ccccc1)N1CCN(Cc2c[nH]c3ccccc23)CC1,-6.8,0.2,15.8,6.4,-5.9
CN1CCC(NC(=O)c2cc(-c3cccc(Br)c3)nc3ccccc23)CC1,-10.3,1.2,-34.7*,38.0*,2.6
Cc1cc2c(s1)c1cnn(Cc3cccc(C(F)(F)F)c3)c(=O)c1n2C,-5.8,1.2,-4.2,6.8,-2.6
CCOC(=O)C1=C(C)N=C2SCCC(=O)N2C1c1ccc(OCc2ccccc2)cc1 (stereo not given),-2.8,-1.1,14.0,7.4,0.0
Cc1ccc(S(=O)(=O)NCC2CCC(C(=O)NCc3ccccn3)CC2)cc1 (stereo not given),-3.4,-0.5,27.2,3.2,23.5
SMILES,D1 potentiator,TRHR ag,D1 antagonist,D1 agonist,TRHR PAM
Cc1c(C(=O)NCCN(C)C)oc2c1-c1nn(Cc3cccc(Cl)c3)cc1CC2,-3.8,0.1,1.6,-0.5,-0.7
CCOc1ccc(/C=C/C(=O)OCC(=O)NCCc2ccc(OCC)c(OCC)c2)cc1OC,-2.2,0.4,10.4,0.2,-1.9
N=c1n(Cc2ccccc2)c2ccccc2n1CC(O)COc1ccc(Cl)cc1Cl (stereo not given),32.0*,2.6,-6.9,87.4*,5.2
COc1ccc(N2CCN(CCCNC(=O)Nc3ccccc3)CC2)cc1,-3.1,0.0,11.9,4.6,2.4
O=C(NCC(c1cccnc1)N1CCN(Cc2ccccc2)CC1)C(=O)Nc1ccc(Cl)cc1 (stereo not given),-2.0,0.1,-17.5,2.7,-7.9
COC(c1ccccc1)(c1ccccc1)C(Oc1nccc(C)n1)C(=O)O (stereo not given),0.7,0.3,3.6,-0.7,31.0*
COC(=O)c1cc(NC(=O)CSc2nnc(N)s2)ccc1Cl,-3.8,0.4,10.1,1.5,34.0*
CCOC(=O)C1=NN(c2ccccc2)C2C(=O)N(c3ccccc3OC)C(=O)C12 (stereo not given),2.7,-1.2,11.3,5.0,-0.2
CCCN1C(=O)CN(C2CCCCCC2)C(=O)C1c1ccc(OCC)c(OC)c1 (stereo not given),-0.1,-0.5,-6.0,-5.2,-1.1
Cc1ccc(C(=O)CSC2=C(C#N)C(c3ccco3)C3=C(CCCC3=O)N2)cc1 (stereo not given),-6.0,0.0,-36.6*,4.3,-2.3
CCN(CC)c1ccc(C(=O)O)cc1,5.0,0.2,-5.5,3.5,-0.3
COc1ccc(S(=O)(=O)N2CCC(C(=O)N[C@@H](C)C(=O)NCc3ccc(F)cc3)CC2)cc1,3.0,-0.6,-34.9*,-0.4,5.7
COc1ccc(-n2nc3ccc(NC(=O)c4c(OC)cccc4OC)cc3n2)cc1,-3.8,-2.3,-8.2,7.4,6.1
CN(C)CCCN(Cc1ccccc1)C(=S)Nc1ccc(SC(F)F)cc1,-11.6,3.2,-8.7,32.2*,1.4
O=C(CCCN1CCC(C(=O)c2ccc(F)cc2)CC1)c1ccc(F)cc1,-8.5,-0.9,-84.5*,7.2,-7.8
Cc1cc(C)c(NC(=O)CSc2n[nH]c(-c3ccccc3Cl)n2)c(C)c1,2.6,-0.4,-18.0,6.4,3.9
CN(CCOc1ccccc1)C(=O)c1cc(S(=O)(=O)N2CCOCC2)ccc1Cl,-6.7,-0.5,-19.4,0.3,-2.1
CC(=O)c1c(C)oc2c(Br)cc(NS(=O)(=O)c3ccc(Br)cc3)cc12,-7.5,-0.1,-46.7*,3.7,-0.8
COc1ccc(C(=O)Nc2nc3ccc(S(C)(=O)=O)cc3s2)cc1,-4.8,0.2,-38.6*,-0.7,-2.5
COc1cccc(Cn2c(CNC(=O)c3cc([N+](=O)[O-])ccc3Cl)nc3cccnc32)c1,6.2,-0.9,-15.5,-0.1,-0.7
